Laboratory results taken from PMC4336329 (PLoS ONE, 2015).
In all, about 310,000 compounds went through this assay and about 14,000 (4.5%) showed an effect of 50% or more. Effects have a minus sign here. The entries come from a sample that favours strong results as a whole.

biological target: human ether-à-go-go-related gene (hERG) potassium channel (human, UniProt Q12809); assay: primary screen, population patch clamp on CHO cells stably expressing hERG; higher = less effect of the substance
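Also: peak tail current of the secondary pulse compared with the same well before compound.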

Chain of human ether-à-go-go-related gene (hERG) potassium channel (Q12809 whole entry, looked up): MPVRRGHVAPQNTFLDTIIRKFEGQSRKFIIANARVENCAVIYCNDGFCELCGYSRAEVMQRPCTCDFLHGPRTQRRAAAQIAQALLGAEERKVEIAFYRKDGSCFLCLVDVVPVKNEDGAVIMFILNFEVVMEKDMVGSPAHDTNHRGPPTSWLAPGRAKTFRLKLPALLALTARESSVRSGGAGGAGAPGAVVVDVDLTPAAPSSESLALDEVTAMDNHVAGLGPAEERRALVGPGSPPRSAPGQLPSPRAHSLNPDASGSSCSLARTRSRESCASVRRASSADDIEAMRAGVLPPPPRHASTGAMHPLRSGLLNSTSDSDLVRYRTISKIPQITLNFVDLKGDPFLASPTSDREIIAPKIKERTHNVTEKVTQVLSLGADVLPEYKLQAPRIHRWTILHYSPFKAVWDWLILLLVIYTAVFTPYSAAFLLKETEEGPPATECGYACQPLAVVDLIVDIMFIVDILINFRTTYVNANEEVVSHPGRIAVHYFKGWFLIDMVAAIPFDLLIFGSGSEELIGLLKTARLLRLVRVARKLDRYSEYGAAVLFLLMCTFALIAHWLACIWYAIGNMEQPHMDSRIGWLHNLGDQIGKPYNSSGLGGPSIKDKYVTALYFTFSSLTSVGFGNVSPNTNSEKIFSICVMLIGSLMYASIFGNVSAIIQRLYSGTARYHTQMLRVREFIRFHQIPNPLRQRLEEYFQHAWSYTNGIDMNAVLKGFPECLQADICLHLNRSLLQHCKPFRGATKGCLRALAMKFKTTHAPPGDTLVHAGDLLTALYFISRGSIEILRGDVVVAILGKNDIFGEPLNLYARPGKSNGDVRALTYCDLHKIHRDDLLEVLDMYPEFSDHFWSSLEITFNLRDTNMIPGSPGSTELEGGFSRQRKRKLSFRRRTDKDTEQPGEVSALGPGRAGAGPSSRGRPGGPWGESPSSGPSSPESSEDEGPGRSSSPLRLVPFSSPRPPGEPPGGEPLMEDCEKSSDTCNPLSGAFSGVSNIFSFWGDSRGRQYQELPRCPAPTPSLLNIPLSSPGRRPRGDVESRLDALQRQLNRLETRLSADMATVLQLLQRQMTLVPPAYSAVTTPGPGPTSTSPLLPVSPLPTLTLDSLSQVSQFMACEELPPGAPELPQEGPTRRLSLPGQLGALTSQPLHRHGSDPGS

| SMILES | hERG current change (%, negative = inhibition) at 10uM [%] |
| --- | --- |
| CCOC(=O)N/N=C(/C)c1ccc([N+](=O)[O-])o1 | -25.4 |
| COc1ccc(CN2CCN(CCCCOc3ccc(Cl)cc3)CC2)c(OC)c1OC.O=C(O)C(=O)O | -74.4 |
| O=C1CC(c2ccccc2)CC(O)=C1C=NCCN1CCOCC1 (stereo not drawn) | -0.797 |
| S=C1SCN(Cc2cccnc2)CN1Cc1cccnc1 | -20.9 |
| O=C(NNC(=O)c1cc(-c2ccco2)nc2ccccc12)c1ccccc1 | -3.05 |
| Cl.O=C(NCCN1CCOCC1)c1ccc(Cl)c(S(=O)(=O)N2CCCCCC2)c1 | -40.1 |
| CC12CC[C@H]3[C@@H](CCC4(O)C[C@H](O)CCC34/C=N/NC(=O)c3ccc(O)cc3)C1(O)CCC2C1=CC(=O)OC1 (stereo partly drawn) | 15 |
| COc1ccc(S(=O)(=O)N2CCN3CCCC3C2)cc1 (stereo not drawn) | 22.7 |
| N=c1ccccn1CC(O)COc1ccccc1 (stereo not drawn) | -3.09 |
| CN(C)CCCNc1c2c(nc3ccccc13)CCC2.Cl | -3.18 |
| CCCCN(Cc1ccco1)S(=O)(=O)c1ccc(-c2ccc(=O)[nH]n2)s1 | -27.7 |
| NS(=O)(=O)c1ccc(NCc2ccccc2OCc2ccc(F)cc2)cc1 | -17 |
| O=C(NCCCN1CCc2ccccc2C1)Nc1ccc(Cl)cc1 | -65.5 |
| O=c1cc(CN2CCc3ccccc32)c2ccc(O)cc2o1 | -0.218 |
| COC(=O)c1cccc(NC(=S)N2CCN(c3ccccc3F)CC2)c1 | 5.71 |
| O=C(CCCSc1nc2ccccc2[nH]1)Nc1nnc(C2CC2)s1 | -1.62 |
| CC1CCN(C(=O)CSCC(=O)Nc2nc(-c3cccs3)cs2)CC1 | -20.6 |
| COc1ccc(CN=C2NC(=O)CC(C(=O)Nc3cc(C)cc(C)c3)S2)cc1 (stereo not drawn) | -18.4 |
| COc1ccccc1N1CCN(S(=O)(=O)c2cn(C)nc2C)CC1 | -2.6 |
| O=S(=O)(c1cccs1)N1CCN(Cc2nc3ccccc3s2)CC1 | -27.8 |
| O=C(CCCc1ccccc1)NCCS(=O)(=O)N1CCN(c2ccccc2F)CC1 | -18.5 |

| SMILES | hERG current change (%, negative = inhibition) at 10uM [%] |
| --- | --- |
| CCOC(=O)c1ccc(N2Cc3ccccc3C2=NC(=O)c2cccc([N+](=O)[O-])c2)cc1 | 10.7 |
| COc1ccc2c(C(=O)CN(C)C3CCCCC3)c[nH]c2c1 | 9.09 |
| Nc1ccc(C(=O)OCc2ccncc2)cc1[N+](=O)[O-] | -28.7 |
| CC(=O)c1sc(NC(=O)CS(=O)(=O)c2ccccc2)nc1C | -25.3 |
| CCN(CC)CCCCCC(=O)Nc1ccccc1C(=O)Nc1ccccc1 | -55.8 |
| CCCCc1ccc(S(=O)(=O)N2CCN(C(=O)c3ccco3)CC2)cc1 | -66.5 |
| Cc1cc(OCC(=O)N2CCOCC2)c(C(C)C)cc1Cl | -4.17 |
| CCN(CC(=O)Nc1c(C(=O)OC)[nH]c2ccccc12)c1ccc2c(c1)OCO2 | -17.4 |
| CC(CN1CCCCC1)OC(=O)c1ccc(Cl)cc1.Cl (stereo not drawn) | -36.4 |
| c1cnc(Sc2ccc3nnnn3n2)nc1 | -56.4 |
| CCn1c(=O)[nH]c(=O)c2c(N)c(C(=O)c3cc(F)ccc3F)sc21 | -57.4 |
| CC(=O)N1CCN(C(=O)c2cc(-c3cccc4ccccc34)nc3ccccc23)CC1 | -28.9 |
| Cc1cc(Cl)ccc1OCCCC(=O)N/N=C/c1cccc([N+](=O)[O-])c1 | 22.2 |
| CCN(C(=O)CSc1nc2ccccc2o1)C1CCS(=O)(=O)C1 (stereo not drawn) | -3.25 |
| O=C(/C=C/c1cc(Br)ccc1F)Nc1cccnc1 | 14.6 |
| COc1cccc(N2CCN(C(=O)c3ccc(CS(=O)Cc4ccc(C)cc4)o3)CC2)c1 (stereo not drawn) | -11.4 |
| Cc1cc(C)c(S(=O)(=O)c2ccccc2)c(N(C)C)n1 | 4.06 |
| COc1ccc(C(CNC(=O)c2cc3ccccc3cc2O)N2CCOCC2)cc1 (stereo not drawn) | -3.36 |
| COCCNC(=O)COc1ccc(N(C)S(=O)(=O)c2ccc3ccccc3c2)cc1 | -62 |
| O=C(Nc1ccnn1C1CCN(C/C=C/c2ccccc2)CC1)c1ccccc1 | -73.7 |
| CCC(C)NC(=O)C1CCN(S(=O)(=O)N2CCOCC2)CC1 (stereo not drawn) | 22.8 |

| SMILES | hERG current change (%, negative = inhibition) at 10uM [%] |
| --- | --- |
| COc1ccc([C@@H]2CC=C(C(=O)O)[C@H](c3ccc(F)cc3)N2S(=O)(=O)c2ccc(C)cc2)cc1OC | 10.5 |
| Cc1cc(Cl)ccc1NC(=O)CN1CCN(C(=O)c2ccco2)CC1 | -73.6 |
| Cc1ccc(C)c(NC(=S)N(Cc2cccc(Br)c2)CC2CCC(C(=O)O)CC2)c1 (stereo not drawn) | 2.11 |
| COc1ccc(C(C(O)C(=O)c2c[nH]c3ccccc23)N2CCN(c3ccc(OC)cc3)CC2)cc1 (stereo not drawn) | -7.36 |
| Cc1ccc(CN2CCC(n3nccc3NC(=O)C3CCOC3)CC2)cc1 (stereo not drawn) | -26.8 |
| O=C(C1CC1)N1CCCN(C(=O)C2CC2)CC1 | 16.3 |
| O=C(COc1ccccc1)Nc1ccccc1N1CCN(c2ccccc2)CC1 | 1.02 |
| CCc1c(C)nc2ncnn2c1N1CCC(C(=O)NCc2cccc(OC)c2)CC1 | -38.6 |
| COc1ccccc1N1CCN(C(=O)c2sc3nc(-c4ccccc4)cn3c2C)CC1 | -35 |
| Cc1cnc(C(=O)N2CCCC(N3CCN(c4ccccc4C)CC3)C2)cn1 (stereo not drawn) | 1.27 |
| CC(C)C[C@H]1CN=C(Nc2ccccc2)N1CC1CCCCC1 | -45.7 |
| CN(C)CCNC(=O)c1cccc(NS(=O)(=O)c2ccc(Cl)c(Cl)c2)c1 | 0.919 |
| Cl.O=C(CN1CCCC1)Nc1ccc(Br)cc1 | -1.25 |
| O=C(COc1ccccc1)Nc1cccc(-c2nc3ccccc3[nH]2)c1 | -67 |
| O=C(CSc1n[nH]c(=O)n1Cc1ccco1)c1ccc2c(c1)OCCO2 | 15 |
| CCOC(=O)C1CCN(C(=O)c2ccc3c(c2)OCO3)CC1 | -5.29 |
| COc1cccc(CN2CCN(Cc3cccc(Br)c3)CC2)c1OC.O=C(O)C(=O)O | -21.2 |
| O=[N+]([O-])c1ccc(Sc2ncc3ccccn23)nc1 | -51.6 |
| Cc1ccc(NC(=S)N(CCCN2CCCC2)Cc2cccn2Cc2ccc(Cl)cc2)cc1Cl | 6.99 |
| COc1ccc(Nc2nc(N)c([N+](=O)[O-])c(N3CCCC3)n2)cc1 | -22.8 |
| Cc1ccc(C(O)c2ccc(-n3ccnc3)cc2)cc1 (stereo not drawn) | -1.74 |

| SMILES | hERG current change (%, negative = inhibition) at 10uM [%] |
| --- | --- |
| CC(C)Cn1c(N)c(C(=O)COC(=O)c2cc(F)cc(F)c2)c(=O)n(C)c1=O | -42.1 |
| O=C(NC1CN2CCC1CC2)c1ccc(-c2ccc([N+](=O)[O-])cc2)o1 (stereo not drawn) | -64 |
| CCC1(C)Cc2c(sc3nnn(CC(=O)Nc4ccccc4C)c(=O)c23)CO1 (stereo not drawn) | -58.4 |
| CCN(CCCCCCN)c1ccc2c(=O)[nH][nH]c(=O)c2c1 | 6.75 |
| Cc1ccc(Cn2c(SC3CCOC3=O)nc3ccccc3c2=O)cc1 (stereo not drawn) | -42.9 |
| COc1ccc(OCC(O)Cn2ccnc2C)cc1 (stereo not drawn) | 5.09 |
| COc1ccc(N(C)C(=O)c2cc3c(s2)-c2ccc(Cl)cc2S(=O)(=O)C3)c(OC)c1 | -58.5 |
| CN=C1S/C(=C\c2cn(CC(=O)OC)c3ccccc23)C(=O)N1C | 7.11 |
| ClCC1NCC(c2ccccc2Cl)c2c1[nH]c1ccccc21 (stereo not drawn) | 0.482 |
| CC(=O)c1ccc(S(=O)(=O)N2CCN(CC(=O)NC(=O)NC3CCCCC3)CC2)cc1 | -16.8 |
| O=C(Nc1ccccc1)C1=C(O)CC(c2ccoc2)CC1=Nc1ccccc1 (stereo not drawn) | 15 |
| CCOC(=O)Cn1c(=O)c2c(nc(N3CCCCC3)n2Cc2ccccc2)n(C)c1=O | -40.4 |
| CC(=O)c1c(C)[nH]c(C(=O)COC(=O)CCCOc2ccccc2)c1C | 18.7 |
| CN(C(=O)C1CCN(S(=O)(=O)c2cccs2)CC1)c1ccccc1 | -16.9 |
| Cc1ccc2c(c1)C1CN(C)CCC1N2C(=S)Nc1cccnc1 (stereo not drawn) | -14 |
| O=C(NCCC1=CCCCC1)C1CCCN(S(=O)(=O)c2ccccc2)C1 (stereo not drawn) | 6.97 |
| O=C(NCCCc1ccccc1)c1cc([N+](=O)[O-])ccc1Cl | -12.3 |
| Cc1cc2nc3n(c2cc1C)CC1CC(C(=O)NCc2cccc(C(F)(F)F)c2)N(C)C31 (stereo not drawn) | -66.7 |
| Cc1ccc(CNS(=O)(=O)c2c(N)n(C)c(=O)n(C)c2=O)cc1 | 8.77 |
| CCCN1CCN(C(=S)Nc2ccc([N+](=O)[O-])cc2)CC1 | -52.1 |
| CN(C)CC/C=C1/c2ccccc2Sc2c(O)cc(Cl)cc21 | -47.5 |
